In PubChem BioAssay (NCI):
This is part of a sample that, as a whole, favours compounds with a hit. Of some 83,000 tested, about 20% had one in any assay.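 Activity criterion: percent growth below 10, measured after cells in 96-well plates were exposed to a single compound concentration for 48 hours.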 A number with no mark means an inactive call. Calls of active or inactive are those of the source.

What was measured:
Test in all cases: NCI-60 one-dose screen, 48 h (100 = growth as untreated, 0 = no growth, -100 = all killed)
Details in all cases: 10 µM unless noted
[1] = tested on: HCT-15 colon
[2] = tested on: HT29 colon
[3] = tested on: SNB-75 CNS
[4] = tested on: SNB-19 CNS
[5] = tested on: U251 CNS
[6] = tested on: PC-3 prostate
[7] = tested on: SK-MEL-5 melanoma
[8] = tested on: UACC-62 melanoma
[9] = tested on: LOX IMVI melanoma
[10] = tested on: SK-MEL-28 melanoma
[11] = tested on: SK-MEL-2 melanoma
[12] = tested on: EKVX NSCLC
[13] = tested on: SN12C renal
[14] = tested on: UO-31 renal
[15] = tested on: TK-10 renal
[16] = tested on: ACHN renal
[17] = tested on: CAKI-1 renal
[18] = tested on: A498 renal
[19] = tested on: CCRF-CEM leukemia
[20] = tested on: MOLT-4 leukemia

Row | SMILES | growth [1] | growth [2] | growth [3] | growth [4] | growth [5] | growth [6] | growth [7] | growth [8] | growth [9] | growth [10] | growth [11] | growth [12] | growth [13] | growth [14] | growth [15] | growth [16] | growth [17] | growth [18] | growth [19] | growth [20]
1 | COc1ccc2[nH]c(O)c(N=Nc3nc(-c4ccc(Br)cc4)cs3)c2c1 | 2.5% (active) | 12.8% | -41.4% (active) | 36.4% | -39.5% (active) | 21% | 35.1% | 18.7% | 4.53% (active) | 15.4% | 21.1% | 6.08% (active) | -46.4% (active) | 0.841% (active) | 33.4% | -64.2% (active) | 2.6% (active) | -78% (active) | 14.7% | -17.7% (active)
2 | COC(=O)c1cc(C(C)=O)n2c3ccccc3c3ccccc3c12 | 71.3% | 92.6% | -12.2% (active) | 42.9% | 80.6% | 56.5% | 21.9% | 67% | 64.7% | 92.4% | 99.2% | 69.5% | 75.6% | 38% | 74.3% | 36.4% | 44.5% | 121% | 85.2% | 73.3%
3 | CCc1ccc(SC2c3cc(OC)ccc3Oc3nc(N)c(C#N)c(N)c32)cc1 (stereo not given) | -45% (active) | -60.5% (active) | -21.3% (active) | 0.536% (active) | -13.4% (active) | 3.3% (active) | -95.9% (active) | -80.7% (active) | -62.2% (active) | 0.874% (active) | -88.8% (active) | -76.2% (active) | 1.31% (active) | 4.16% (active) | -50.1% (active) | 3.73% (active) | -56.5% (active) | -87.9% (active) | 1.76% (active) | -50.1% (active)
4 | O=C(NNC(=S)NC(=O)c1ccccc1)c1ccc(OCc2nc3ccc(Cl)cc3[nH]2)cc1 | -75.1% (active) | -6.38% (active) | -17.8% (active) | -12.9% (active) | -71.4% (active) | 2.48% (active) | -73.4% (active) | -88.4% (active) | -92.2% (active) | -82.7% (active) | -47.3% (active) | -53% (active) | -80.2% (active) | -76.1% (active) | 11.2% | -43% (active) | -1.67% (active) | -55% (active) | 2.87% (active) | 2.46% (active)
5 | COc1ccc(C(=O)NNC(=O)CSc2nc3sc4c(c3c(=O)n2-c2ccc(Cl)cc2)CCCC4)cc1 | 76.3% | 91.2% | 44.5% | 63.3% | 42.3% | 80.6% | 46.8% | 26.1% | 55.5% | 72.5% | 92.2% | 55.1% | 29.5% | 65.1% | 143% | 85.7% | 74% | 124% | 70.4% | 63.7%
6 | COc1cc(CNC(=O)[C@]23CCC(C)(C)CC2C2=CCC4[C@@]5(C)CCC(OC(C)=O)C(C)(C)C5CC[C@@]4(C)[C@]2(C)CC3)ccc1OCc1cn(-c2ccc(Cl)cc2Cl)nn1 (stereo not given in full) | 111% | 98% | 118% | 89.8% | 104% | 98.3% | 103% | 81.4% | 98.3% | 117% | 99.8% | 86.5% | 94.1% | 80.2% | 134% | 101% | 77.9% | 146% | 98.2% | 104%
7 | COc1ccc(N=Nc2c(N)nn3c(N)c(C#N)c(-c4ccc(F)cc4)nc23)cc1 | 86.1% | 84.6% | 82.4% | 59.5% | 48.7% | 67% | 34.7% | 61.5% | 75.1% | 90.5% | 110% | 72.6% | 61.3% | 50.6% | 66.7% | 53.5% | 58.6% | 155% | 86.7% | 77.6%
8 | Cc1ccc(Nc2nnc(-c3c[nH]c4ccccc34)o2)c(C)c1 | 8.92% (active) | -37.9% (active) | 27.3% | 31.3% | 5.02% (active) | 28.7% | 6.62% (active) | 7.3% (active) | 1.68% (active) | 54.5% | 31.4% | 21.9% | 18% | 26.4% | 45.8% | 34.3% | 33.5% | 112% | -0.0547% (active) | 0.191% (active)
9 | COc1sc(/C=N/NC(=O)c2[nH]c3ccc(Br)cc3c2-c2ccccc2)cc1Br | 7.77% (active) | -26.9% (active) | 57.1% | 14.7% | -11.2% (active) | 19.4% | -53.5% (active) | 17% | -23.4% (active) | 18.2% | 15.4% | 13.5% | 5.93% (active) | 31.1% | 64.6% | 7.58% (active) | 15.2% | 134% | 6.23% (active) | -2.1% (active)
10 | C#CCN(C)CCCOc1ccc(N(C)C(=O)c2cc(C(C)C)c(O)cc2O)cc1Cl | 4.84% (active) | 9.18% (active) | 26.2% | 22.1% | 11.4% | 20% | -94.4% (active) | -17.6% (active) | -89.2% (active) | 15.9% | -6.01% (active) | 15.9% | 11.5% | 16.5% | 21.4% | 15.7% | 16.6% | 39.7% | 13.9% | -14% (active)
11 | O=C(Nc1ccc(Br)cc1)Nc1ccc(-c2ccc3c(c2)NC(=O)/C3=C\c2ccc[nH]2)cc1 | 42.8% | 23.1% | 59.2% | 75.2% | 39.5% | 52.6% | 33.1% | 24.7% | 25.6% | 57.5% | 36.7% | 42.3% | 52.5% | 20.6% | 52.3% | 30% | 31.1% | 105% | 25.3% | 35.6%
12 | CN1C(=O)C(O)(CC(=O)c2cc3ccccc3oc2=O)c2ccccc21 (stereo not given) | 94.7% | 104% | 107% | 93.3% | 97.2% | 92.4% | 100% | 86.8% | 87.9% | 107% | 111% | 90.1% | 88.8% | 57.3% | 116% | 98.1% | 86.1% | 162% | 92% | 83.4%
13 | C#CCCCNCCNc1ccnc2cc(Cl)ccc12 | 43.5% | 25.7% | 100% | 101% | 84.3% | 73.1% | 45.9% | 73.5% | 40.1% | 79% | 98.1% | 70.3% | 74.2% | 60.8% | 82.9% | 87.7% | 44.5% | 108% | 77.6% | 65.1%
14 | COc1cccc(NC(=O)c2ccc(NC(=O)CCl)s2)c1 | -29.7% (active) | -7.55% (active) | 74.6% | 73.8% | -39.9% (active) | -12.4% (active) | 32.1% | -19.4% (active) | -94.9% (active) | 51% | 79.6% | 95% | -14.4% (active) | 62.1% | 54.8% | 66.4% | 53.8% | 108% | 1.03% (active) | -7.31% (active)
15 | CC[C@]12C=CCN3CC[C@@]4(c5ccc(OC)cc5N(C)[C@H]4[C@@](O)(C(=O)OC)[C@@H]1OC(=O)CCCC[P+](c1ccc(F)cc1)(c1ccc(F)cc1)c1ccc(F)cc1)[C@@H]32 | 102% | 15.9% | -5.3% (active) | 6.61% (active) | 13% | 15.7% | -59.7% (active) | -69.6% (active) | 25% | -54.9% (active) | -54% (active) | 53% | 10.6% | 85.9% | 70.2% | 103% | 73.2% | 99.2% | 19.9% | 29.1%
